Screening data: PubChem, National Center for Advancing Translational Sciences (NCATS)
Rows were chosen to be rich in hits. Some 19% of all compounds tested hit in one or more screens of this group.
DT40 TDP1 CPT = DT40-hTDP1 cell growth loss with CPT | Potency, µM (top dose mostly 46.2 µM), hits mostly inhibitors | AID 686979 | chicken DT40 Tdp1-/-;hTDP1 cells + 20 nM CPT, ATP luminescence, 48 h | hit rate 12% among 420,000; note: nearly all actives have a fitted effect of over 55% in size
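Cell growth measured by CellTiter-Glo luminescence after a minimum 48 h, 37 C compound exposure with 20 nM CPT in Tdp1-knockout DT40 cells stably expressing hTDP1, seeded 400/well; qHTS titration format.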
DT40 TDP1 no CPT = qHTS for Inhibitors of human tyrosyl-DNA phosphodiesterase 1 (TDP1): qHTS in cells in absence of CPT. DT40 Tdp1-/- hTDP1 cells, no CPT, ATP luminescence, 48 h. Potency, µM (doses to about 46.2 µM), actives largely listed as inhibitors. hit rate 15% among 420,000. AID 686978, 2013; note: nearly all actives have a fitted effect of over 55% in size
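Chicken DT40 Tdp1-/- cells stably complemented with human TDP1 were seeded at 400 cells/well with DMSO in place of 20 nM camptothecin. After compound pinning, cells grew at least 48 hr at 37 °C; viability read by CellTiter-Glo luminescence.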
HT1080-NT tox = kills 2HG-producing HT-1080-NT fibrosarcoma cells. HT-1080-NT fibrosarcoma viability, CellTiter-Glo ATP luminescence, 48 h. Potency, µM (top dose mostly 46.1 µM), most hits filed as cytotoxic. hit rate 1.6% among 360,000;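 note: NT is the 2HG producing partner of a matched IDH1 knockdown line; nearly all actives have a fitted effect of over 55% in size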
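Fibrosarcoma NT cells, 750 per well in 5% FBS RPMI, were exposed to compound for 48 hours. Viability: CellTiter-Glo luminescence.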
HT1080 IDH1KD tx = kills HT-1080 cells with IDH1 knockdown. HT-1080 IDH1 knockdown viability, ATP luminescence, 48 h. Potency, µM (top dose mostly 46.1 µM), usual class: cytotoxic. AID 686971. hit rate 2% among 360,000
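Assay cells: HT-1080 with IDH1 knockdown, 750 per well, RPMI/5% FBS. Exposure: 48 h at 37 °C following 2 h pre-incubation. Read: CellTiter-Glo luminescence; fitted concentration-response, curve class assigned.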
IL1B secr inh = blocks inflammasome-driven IL-1 beta release; THP-1 LPS/ATP IL-1B secretion, AlphaLISA, 16 h; hits give low values; activity change, % at 57.5 µM; hit rate 4.7% among 360,000; AID 743279; in the data active = activity change below about -50%; inconclusive = mostly about -30% to -49%
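THP-1 cells pretreated 1 hr with compounds (up to 57.5 uM final), then stimulated with LPS (250 ng/mL final) plus ATP (1.25 mM final); secreted IL-1B measured by AlphaLISA after 16 hr, decreased signal indicating inhibition.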
Large screens that a line does not name were inactive. Unless noted, calls come from the whole dose curve; as a rule, active = well fitted curve in the direction sought with a large enough effect; inconclusive = small, poorly fitted or top-dose-only effect, or another doubt; inactive = no such curve, though single readings can be large; an effect the other way counts as inactive or inconclusive.

CCOC(=O)[C@@H]1[C@H]2COc3cc(OC)ccc3[C@@H]2N2C(=O)N(c3cccc(Cl)c3)C(=O)[C@]12C	DT40 TDP1 CPT inconclusive, DT40 TDP1 no CPT inconclusive
Cc1ccn2c(Nc3ccccc3C)c(-c3ccccc3)nc2c1	DT40 TDP1 CPT 20.6µM, DT40 TDP1 no CPT inconclusive (no result: HT1080-NT tox, HT1080 IDH1KD tx, IL1B secr inh)
COc1ccc2oc(C(=O)OCC(=O)N(C)CC(=O)Nc3ccc(F)cc3)c(C)c2c1	none
Cc1ccccc1CSc1cn(CCNC(=O)c2cccs2)c2ccccc12	DT40 TDP1 CPT 23µM, DT40 TDP1 no CPT inconclusive (no result: HT1080-NT tox, HT1080 IDH1KD tx, IL1B secr inh)
CCOc1c(Br)cc(C2CC(=O)Nc3cc(OC)c(OC)cc32)cc1OC (centres undefined)	DT40 TDP1 CPT inconclusive, DT40 TDP1 no CPT 23µM, HT1080 IDH1KD tx inconclusive
Cc1ccc(C)c(NC(=O)C(NS(=O)(=O)c2ccc3c(c2)CCC(=O)N3)c2ccccc2)c1 (centres undefined)	DT40 TDP1 CPT inconclusive (no result: HT1080-NT tox, HT1080 IDH1KD tx, IL1B secr inh)
COCc1nc2oc3ccc(F)cc3c(=O)c2cc1C(=O)OC	none
N#Cc1ccc(-c2nc3c4ccccc4ccn3c2Cc2ccsc2)cc1	DT40 TDP1 CPT 13µM, DT40 TDP1 no CPT 13µM
Cc1ccc(S(=O)(=O)N[C@H](C(=O)N2CCC(C(=O)N[C@@H](CC(=O)O)C(=O)O)CC2)C(C)C)cc1	none
O=[N+]([O-])c1cc(-c2nnc(N3CCOCC3)c3ccccc23)ccc1N1CCOCC1	DT40 TDP1 CPT inconclusive, DT40 TDP1 no CPT inconclusive
CCOC(=O)N1CCC(NC(=S)Nc2ccc3nc(N4CCN(CC)CC4)cc(C)c3c2)CC1	DT40 TDP1 CPT inconclusive, DT40 TDP1 no CPT inconclusive, HT1080-NT tox inconclusive, HT1080 IDH1KD tx inconclusive
NC(=O)c1ccccc1NC(=O)NC1CCCCC1	none
CCNC(=S)N(CCc1c(C)[nH]c2ccc(Cl)cc12)Cc1cccnc1	DT40 TDP1 CPT inconclusive, DT40 TDP1 no CPT inconclusive, IL1B secr inh -87
Cc1cc2oc(=O)c(CC(=O)O)c(C)c2c2occ(-c3ccccc3)c12	none (no result: HT1080-NT tox, HT1080 IDH1KD tx, IL1B secr inh)
CCc1ccc(NS(=O)(=O)c2cc(Br)cc3c2N(C(C)=O)CC3)cc1	none (no result: HT1080-NT tox, HT1080 IDH1KD tx, IL1B secr inh)
O=C1c2cc(F)ccc2-n2c1nc1ccccc1c2=O	DT40 TDP1 CPT 0.206µM, DT40 TDP1 no CPT 0.366µM, HT1080-NT tox inconclusive, HT1080 IDH1KD tx inconclusive
CCOc1ncccc1C(=O)OCC(=O)NCc1cccs1	none
COc1ccc2c(c1)OCc1c-2oc2cc(OC)ccc12	none (no result: HT1080-NT tox, HT1080 IDH1KD tx, IL1B secr inh)
CCCNC(=O)c1cc2c(c(-c3cccc(-c4ccccc4F)c3)n1)[C@@H](CCO)N(C(=O)CC1CC1)C2	DT40 TDP1 CPT 26µM, DT40 TDP1 no CPT inconclusive, HT1080-NT tox inconclusive, HT1080 IDH1KD tx inconclusive
CN(C(=O)c1ccc(Cl)c(S(=O)(=O)N2CCOCC2)c1)c1ccccc1C(=O)O	none
COc1ccc(-c2ccnc(-n3ncc(C(=O)NC(C)(C)CO)c3C3CC3)n2)cc1F	none (no result: HT1080-NT tox, HT1080 IDH1KD tx, IL1B secr inh)
COCCCNC(=O)Cc1c(C)c2c(cc(C)c3c(C(C)(C)C)coc32)oc1=O	DT40 TDP1 CPT 1.3µM, DT40 TDP1 no CPT 1.3µM, HT1080-NT tox 4.11µM, HT1080 IDH1KD tx 2.91µM
O=C(NC12CC3CC(CC(C3)C1)C2)N1CCN(c2ccccc2)CC1	DT40 TDP1 CPT inconclusive, DT40 TDP1 no CPT inconclusive
N#Cc1cccc(S(=O)(=O)N2CCN(c3ccnc4cc(Cl)ccc34)CC2)c1	DT40 TDP1 CPT 11.6µM, DT40 TDP1 no CPT 11.6µM
CCCn1c(=O)c2sccc2n2c(CCCC(=O)NCCOC)nnc12	none (no result: HT1080-NT tox, HT1080 IDH1KD tx, IL1B secr inh)
COc1cccc(CNC(=O)c2ccc(Cl)c(S(=O)(=O)N3CCOCC3)c2)c1	DT40 TDP1 no CPT 4.1µM
CCCCCC(=O)O/N=C(\C)c1ccn(S(=O)(=O)c2ccccc2)c1	DT40 TDP1 CPT 15µM
COc1c(C)cccc1C(=O)Nc1ccc(N2CCOCC2)c(Cl)c1	DT40 TDP1 CPT inconclusive, DT40 TDP1 no CPT inconclusive, IL1B secr inh -69
CCOc1ccc(C(c2c(O)cc(C)n(Cc3ccco3)c2=O)N2CCCCC2)cc1 (centres undefined)	none (no result: HT1080-NT tox, HT1080 IDH1KD tx, IL1B secr inh)
Cc1ccc(Cc2c(C3CCCCC3)nc3ccc(Br)cn23)cc1	DT40 TDP1 CPT inconclusive, DT40 TDP1 no CPT 21µM, HT1080-NT tox inconclusive, HT1080 IDH1KD tx inconclusive
COc1ccc(CNS(=O)(=O)c2cc(Br)cc3c2N(C(C)=O)C(C)C3)cc1 (centres undefined)	DT40 TDP1 CPT inconclusive, DT40 TDP1 no CPT inconclusive
COc1cc(C(=O)NCCSc2c(C)[nH]c3ccccc23)cc(OC)c1OC	DT40 TDP1 CPT inconclusive, DT40 TDP1 no CPT 15µM (no result: HT1080-NT tox, HT1080 IDH1KD tx, IL1B secr inh)
C=CCn1c(Cc2csc(N)n2)nnc1SCc1ccc(C(=O)OC)cc1	none
CC(C)CCn1cnc2c(sc3nc4c(cc32)CSC(C)(C)C4)c1=O	DT40 TDP1 CPT inconclusive, DT40 TDP1 no CPT 16.4µM
CC(=O)OC[C@@H]1CN(Cc2ccccc2)C[C@H](n2cnc3c(Nc4ccccc4)ncnc32)O1	DT40 TDP1 CPT inconclusive, DT40 TDP1 no CPT inconclusive
O=C(Nc1ccc(C(O)(C(F)(F)F)C(F)(F)F)cc1)c1ccc(Cl)c([N+](=O)[O-])c1	DT40 TDP1 CPT 12µM, DT40 TDP1 no CPT 18µM, HT1080-NT tox inconclusive, HT1080 IDH1KD tx 23µM, IL1B secr inh -101
Cc1ccc(/C=N/NC(=O)c2ccncc2)s1	DT40 TDP1 CPT 6.51µM, DT40 TDP1 no CPT 14.6µM
COc1ccc(CCN2C(=S)NC3CC2(C)Oc2ccc([N+](=O)[O-])cc23)cc1OC (centres undefined)	DT40 TDP1 CPT 10µM, DT40 TDP1 no CPT 15µM, HT1080 IDH1KD tx inconclusive
